Entries with a potency or affinity are not part of this list. Active and inactive are the calls of the source. No rule for the calls is given here.
Assay: viability loss in HEK293 cells – cell-based, plate reader, cherry-picked samples, cytotoxicity control, dose response (AID 743446)
Details: stronger effect = lower value; at 26 µM unless noted

Q: Which max activity does the source give for `CC1(c2ccccc2Cl)NC(=O)N(CC(=O)N2CCc3ccccc32)C1=O` (stereo not drawn) here?
A: 40.9% (inactive)

Q: Which max activity does the source give for `Cc1ccc(Nc2nc(N)c3ccccc3n2)cc1C` here?
A: -37.4% (inactive)

Q: Which max activity does the source give for `CC(C)Oc1ccc(CNC(=O)CC(c2ccccc2)c2cc(Cl)ccc2O)cc1` (stereo not drawn) here?
A: 29.6% [at 0.8 µM] (inactive)

Q: For `Clc1ccc(-n2ncc3c(N4CCCC4)ncnc32)cc1`, which max activity is on record?
A: 13.4% (inactive)

Q: With `C[C@H](CO)N1C[C@H](C)[C@H](CN(C)C(=O)CN2CCOCC2)Oc2ncc(C#CCN(C)C)cc2C1=O` as the compound, how does the max activity read?
A: 18.5% [at 0.42 µM] (inactive)

Q: With `Cc1ccc(S(=O)(=O)Nc2ccc3c(c2)C(=O)N([C@H](C)CO)C[C@@H](C)[C@H](CN(C)S(=O)(=O)c2cccs2)OCCCC[C@@H](C)O3)cc1` as the compound, how does the max activity read?
A: -17.3% [at 12 µM] (inactive)

Q: Which max activity does the source give for `COc1cc(C(=O)Nc2nc(-c3cccs3)cs2)cc(OC)c1OC` here?
A: 53.9% [at 6 µM] (inactive)

Q: With `CC[C@H](CO)Oc1cc(NCc2ccc(Cl)c(Cl)c2)c2ncn(C(C)C)c2c1` as the compound, how does the max activity read?
A: 27.3% [at 0.05 µM] (inactive)

Q: For `COc1ccc(Cl)cc1C(=O)Nc1nc2ccccc2[nH]1`, which max activity is on record?
A: 69.4% [at 0.195 µM] (inactive)

Q: Which max activity does the source give for `O=C(CN1C(=O)c2ccccc2S1(=O)=O)c1ccc(F)cc1` here?
A: 63.1% (inactive)

Q: With `c1ccc(-c2cn3c4c(sc3n2)CCCC4)cc1` as the compound, how does the max activity read?
A: -19.5% (inactive)

Q: For `COc1ccccc1C=NNC(=O)c1ccncc1`, which max activity is on record?
A: 20.7% (inactive)

Q: With `O=C(NCc1ccc(F)cc1)c1cc(C2CCCCN2S(=O)(=O)c2cccs2)on1` (stereo not drawn) as the compound, how does the max activity read?
A: 15.1% [at 0.38 µM] (inactive)

Q: Which max activity does the source give for `Cc1ccc(-c2noc(-c3cccs3)n2)cc1` here?
A: 22.5% [at 12 µM] (inactive)

Q: Which max activity does the source give for `O=C1OCCC1Sc1nnc(-c2ccc(Cl)cc2Cl)o1` (stereo not drawn) here?
A: 7.96% [at 0.8 µM] (inactive)

Q: Which max activity does the source give for `Cc1ccc(NC(=O)c2cnn(-c3ccccc3)c2C)cc1C` here?
A: 11.5% [at 0.05 µM] (inactive)

Q: Which max activity does the source give for `O=C(O)c1ccc(N/N=C/c2c[nH]c3ccccc23)cc1` here?
A: 10.4% [at 3 µM] (inactive)

Q: Which max activity does the source give for `Brc1ccc(-c2nc(-c3ccccn3)no2)o1` here?
A: -10% (inactive)

Q: Which max activity does the source give for `CCn1c(C)cc(C(=O)CN2C(=O)c3ccccc3S2(=O)=O)c1C` here?
A: -18.9% [at 6 µM] (inactive)

Q: For `Cc1cccc(-n2ncc3c(N4CCOCC4)ncnc32)c1`, which max activity is on record?
A: 28.5% (inactive)

Q: Which max activity does the source give for `O=C(Cc1ccccc1Cl)Nc1cccnc1` here?
A: 17.2% [at 0.1 µM] (inactive)

Q: Which max activity does the source give for `O=S1(=O)CCOC[C@H](CC2CCCCC2)N1Cc1ccccc1F` here?
A: -17.9% [at 0.1 µM] (inactive)

Q: With `COc1ccc(C(=O)CC(Sc2ccccc2N)c2ccc(OC)cc2)cc1` (stereo not drawn) as the compound, how does the max activity read?
A: 24.8% [at 0.8 µM] (inactive)

Q: Which max activity does the source give for `CN1c2ccc(-c3ccc(F)cc3)cc2[C@H]2[C@H](CCN2C(=O)Nc2ccc(F)cc2)[C@H]1CO` here?
A: 39.2% [at 1.6 µM] (inactive)

Q: For `CC(=O)Nc1cccc(-c2ccnc3c2CC(C(=O)NCc2cccnc2)O3)c1` (stereo not drawn), which max activity is on record?
A: 0% [setting not given] (inactive)

Q: With `Cc1ccc2nc(-c3ccc(Br)cc3)cn2c1` as the compound, how does the max activity read?
A: 0% [setting not given] (inactive)

Q: For `COc1ccccc1CNS(=O)(=O)c1ccc(N2CCCC2)cc1Br`, which max activity is on record?
A: -9.37% (inactive)

Q: For `COc1ccc(C(=O)Nc2nnc(-c3ccco3)s2)cc1`, which max activity is on record?
A: -21.3% [at 3 µM] (inactive)

Q: Which max activity does the source give for `CCc1nc(Sc2nnnn2-c2ccccc2)c2c3c(sc2n1)CCCC3` here?
A: -13.3% (inactive)

Q: With `C[C@H]1CN([C@@H](C)CO)C(=O)c2cc(C#CCc3ccccc3)cnc2O[C@H]1CN(C)Cc1ccccc1` as the compound, how does the max activity read?
A: 13.9% [at 3 µM] (inactive)

Q: For `COC(=O)c1ccc2nc(-c3cccc(N)c3)cn2c1`, which max activity is on record?
A: 9.42% [at 0.195 µM] (inactive)

Q: For `C[C@@H]1CN([C@H](C)CO)C(=O)c2cc(NC(=O)Nc3cccc4ccccc34)ccc2O[C@@H]1CN(C)C(=O)Nc1ccccc1`, which max activity is on record?
A: 29.1% [at 0.8 µM] (inactive)

Q: With `COc1ccc(-c2nc(N)n(C(=O)c3cccs3)n2)cc1` as the compound, how does the max activity read?
A: 49.5% (inactive)

Q: With `COc1ccc2[nH]c3c(c2c1)CCN1C(=O)N([C@@H](C)C(=O)NCc2ccc(C)cc2)C(=O)[C@]31C` as the compound, how does the max activity read?
A: -9.06% [at 6 µM] (inactive)

Q: Which max activity does the source give for `O=C(C[C@@H]1C[C@H]2c3cc(NC(=O)c4ccc5c(c4)OCO5)ccc3O[C@H]2[C@@H](CO)O1)NCc1ccc(Oc2ccccc2)cc1` here?
A: -15.7% [at 0.05 µM] (inactive)

Q: With `O=C(O)c1cccc(N/N=C/c2cccs2)c1` as the compound, how does the max activity read?
A: 58.2% [at 6 µM] (inactive)

Q: For `C[C@H](CO)N1C[C@H](C)[C@H](CN(C)C(=O)Nc2cccc3ccccc23)OCCCC[C@H](C)Oc2ccc(NC(=O)CCC(F)(F)F)cc2C1=O`, which max activity is on record?
A: 78.9% (inactive)

Q: With `C[C@H](CO)N1C[C@H](C)[C@@H](CN(C)CC2CCOCC2)Oc2ncc(Br)cc2C1=O` as the compound, how does the max activity read?
A: 4.11% (inactive)
